Screening data: PubChem, National Center for Advancing Translational Sciences (NCATS)
ATXN viability – viability counter-screen for ATXN expression inhibitors | S2 cells (HEK-293 line with an ATXN2-luciferase reporter) viability, CellTiter-Fluor protease fluorescence, 24 h | Potency, µM (top dose mostly 56.7 µM), most hits filed as cytotoxic | actives 0.49% (n = 400,000); also: potency is read from the fitted curve at half-maximal effect; nearly all actives have a fitted effect of over 40% in size
ATXN2 expr inh – ATXN2 expression inhibition. HEK-293 ATXN2-luciferase reporter, luminescence, 24 h. actives 0.72% (n = 360,000). AID 1745845. Potency, µM (doses to about 57 µM), inactives show top-dose activity change, negative = inhibition, usual class: inhibitors; also: potency is read from the fitted curve at half-maximal effect; % is scaled to controls: 0 for no effect and ±100 for the full control effect; nearly all actives have a fitted effect of over 55% in size
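qHTS (up to 57 uM final) was run with 24 h compound exposure of reporter cells at 37 °C. Each well was multiplexed: SteadyGlo luminescence measured ATXN2-luciferase expression after a fluorogenic Gly-Phe-AFC viability readout (25 uM final).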
DRD3 agonist – D3 dopamine receptor (human) agonism; P35462; actives 0.58% (n = 410,000); D3R DiscoveRx beta-arrestin cells, luminescence, 90 min; max activation, %; in the data active = max activation above about 30%; also: 0% is about no effect
Target sequence (P35462 whole entry, looked up): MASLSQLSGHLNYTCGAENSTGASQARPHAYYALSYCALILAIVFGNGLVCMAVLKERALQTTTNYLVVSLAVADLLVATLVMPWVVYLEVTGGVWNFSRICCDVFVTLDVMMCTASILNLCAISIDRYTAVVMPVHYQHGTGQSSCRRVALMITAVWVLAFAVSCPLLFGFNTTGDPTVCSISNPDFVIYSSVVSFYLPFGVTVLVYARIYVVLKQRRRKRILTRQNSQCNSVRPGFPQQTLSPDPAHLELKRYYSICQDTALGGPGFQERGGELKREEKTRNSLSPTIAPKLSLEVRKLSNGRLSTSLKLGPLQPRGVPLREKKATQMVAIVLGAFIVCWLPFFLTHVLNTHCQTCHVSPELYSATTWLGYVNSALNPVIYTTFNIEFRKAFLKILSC
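Cells at 1500/well, incubated overnight, then treated with pinned compounds (dopamine as control) for 90 min at 37 degrees C. DiscoveRx reagent added for 30 - 60 minutes at room temperature; luminescence read.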
DRD3 antagonist – blocks the human D3 dopamine receptor; P35462; actives 2.5% (n = 360,000); max response, negative = inhibition, %; D3R cells, DiscoveRx beta-arrestin luminescence, antagonist mode; active compounds read low; in the data active = max response below about -50%; inconclusive = no clear call, values can overlap the other calls; also: % is scaled to controls: 0 for no effect and ±100 for the full control effect
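Cells expressing the human receptor were seeded at 1500 cells/well, incubated overnight at 37 degrees C in 5% CO2, then exposed to library compounds with dopamine controls for 90 minutes at 37 degrees C before luminescent detection.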
Integrin act MD – integrin-mediated muscular dystrophy alleviation activation; alpha7betagal myoblasts, beta-gal FDG fluorescence, 48 h; Potency, µM (doses to about 38.3 µM), for the others: at the highest dose activation, usual class: activators; actives 0.064% (n = 350,000); AID 624291;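 also: potency is read from the fitted curve at half-maximal effect; 100% = response of the positive control SU9516; nearly all actives have a fitted effect of over 60% in size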
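alpha7betagal+/- myoblasts (passage 13, 250/well) treated 48 h at 37C with compounds at 1:260 dilution of DMSO stock. Lysed, then beta-galactosidase activity read as FDG fluorescence (ex 480/em 540) after 30 min, with pre-read for autofluorescence.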
IL-1B inflam inh – inflammasome signaling inhibition, IL-1 beta readout; THP-1 LPS/ATP IL-1B secretion, AlphaLISA, 16 h; active compounds read low; activity change, % at 57.5 µM; actives 4.7% (n = 360,000); AID 743279; in the data active = activity change below about -50%; inconclusive = mostly about -30% to -49%; also: % is scaled to controls: 0 for no effect and ±100 for the full control effect
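Secreted IL-1B measured by AlphaLISA bead assay after 16 h compound exposure of THP-1 cells; compounds (final up to 57.5 uM) added 1 h before LPS (250 ng/mL) and ATP (1.25 mM) stimulation; lower signal means less secretion.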
Starred values were filed as active, the others as inactive; i = inactive; ? = inconclusive; . = not tested or not shown; [ ] = dose if it differs, or a comment. This is a sample that favours compounds with a hit; in the whole collection about 7% have one here. Unless noted, calls follow the shape of the dose curve; as a rule, active = well fitted curve in the direction sought with a large enough effect; inconclusive = small, poorly fitted or top-dose-only effect, or another doubt; inactive = no such curve, though single readings can be large; an effect the other way counts as inactive or inconclusive.

SMILES	ATXN viability	ATXN2 expr inh	DRD3 agonist	DRD3 antagonist	Integrin act MD	IL-1B inflam inh
O=c1[nH]c(SCc2nc3ccccc3c(=O)n2-c2ccccc2C(F)(F)F)nc2ccccc12	i	-14.2%	-0.5	3.1	1.2%	-81.3*
COc1ccc(NC(=O)CCN2CCCCCC2)c(OC)c1	i	-3.9%	-23.8	-55.1*	5.2%	0.0
O=C(CN1CCC(n2nnc3cc(F)ccc32)CC1)NC1CCCCC1	i	6.2%	-3.7	-85.5*	-24.9%	1.9
COc1ccccc1NC(=O)Nc1nc(CC(=O)Nc2ccc(F)c(F)c2)cs1	?	6.5%	-1.4	?	-11.9%	-69.2*
Cc1ccc(C)c(N2CCN(C(=O)COc3cc(=O)n(C)c4ccccc34)CC2)c1	i	11.2%	5.1	46.3	-23.5%	-26.4
Nc1cccc2c1C(=O)N(C(=O)/C=C/c1cccc(Br)c1)C2=O	i	?	17.0	-11.0	-48.5%	-75.2*
CCC(O)(CC)C(=O)NN(C(=O)CCl)c1ccccc1	?	-17.4%	6.4	-2.2	-40.0%	-81.6*
C/C(=N\NC(=O)c1ccc(F)cc1)c1ccccn1	?	.	-17.3	-113.2*	-14.0%	-66.0*
C[C@H](CO)N1C[C@H](C)[C@@H](CN(C)C(=O)c2ccccn2)Oc2cc(Br)ccc2S1(=O)=O	?	12.8%	2.4	1.2	-6.3%	-22.0
Cc1ccnc(NC(=O)Cc2ccc(-c3ccccc3)cc2)c1	i	?	3.7	4.1	-43.7%	?
Cc1ccc(NC2=NC(c3ccccc3)n3c(nc(C)cc3=O)N2)c(C)c1 (stereo not given)	i	8.1%	1.0	4.0	1.5%	-74.4*
C[C@H](CO)N1C[C@H](C)[C@@H](CN(C)C(=O)c2ccc(N3CCN(C)CC3)cc2)OCc2cnnn2CCCC1=O	i	7.3%	-13.0	0.0	.	-18.9
CCCCn1c(N)c(N(CCOC)C(=O)COC(=O)CCOc2ccccc2)c(=O)[nH]c1=O	i	4.2%	2.0	6.4	13.5%	11.7
COc1c2occc2c(OC)c2c(=O)cc(C(F)(F)F)oc12	?	11.2%	3.6	3.8	-38.6%	-13.2
Cc1nc(N/N=C/c2ccc(O)cc2)c2cnn(-c3ccccc3)c2n1	?	-13.9%	-12.7	33.0	?	-74.3*
CS(=O)(=O)c1ccc(C(=O)OCC(=O)NC(=O)C2COc3ccccc3O2)cc1[N+](=O)[O-] (stereo not given)	?	6.7%	0.9	-20.6	-43.5%	-58.8*
COc1ccc2c(c1)c(=O)c(C(=O)c1ccc(C)cc1)cn2Cc1ccccc1F	25.1µM*	?	2.2	.	.	.
O=C(/C=C/c1ccccc1[N+](=O)[O-])Nc1cccc(S(=O)(=O)NC2=NCCCCC2)c1	?	-6.7%	-45.9	?	.	-16.2
CCOc1ccc(C(=O)NCCC2=CCCCC2)cc1OCC	i	7.2%	-9.6	?	?	0.6
CCC(C)[C@H](NC(=O)Nc1ccc(C)cc1C)C(=O)O (stereo not given in full)	i	.	-2.1	14.4	4.1%	9.9
c1ccc2c(c1)nc1n2CCN1CCN1CCCC1	i	-9.1%	-35.9	-111.6*	-10.5%	33.1
O=C1CCN(CCCN2CCC(=O)N(Cc3ccccc3)C2=S)C(=S)N1Cc1ccccc1	?	.	2.5	59.4	-21.6%	-12.8
CC(NCc1ccc2c(c1)OCO2)c1ccccc1 (stereo not given)	i	-5.8%	-17.6	-15.9	4.9%	-8.2
CC(=O)Nc1ccc(S(=O)(=O)N2CCC(c3nc4ccc(C)cc4[nH]3)CC2)cc1	i	-14.1%	-0.5	-92.3*	7.0%	-16.0
COC(=O)c1ccc(CSc2nnc(-c3ccncc3)n2Cc2ccccc2)o1	i	5.5%	-16.1	?	23.2%	?
SMILES	ATXN viability	ATXN2 expr inh	DRD3 agonist	DRD3 antagonist	Integrin act MD	IL-1B inflam inh
Cc1ccc(-c2[nH]nc(N)c2N=Nc2ccccc2C)cc1	?	-20.0%	0.6	-28.9	-51.5%	?
CCCCn1cnc2c(c1=O)c1nc3ccccc3nc1n2Cc1ccc2c(c1)OCO2	i	5.8%	-10.9	1.3	17.2%	15.1
CCOC(=O)C1Oc2ccccc2C(c2cccc3ccccc23)=C1C(=O)OC (stereo not given)	i	-2.4%	14.0	46.2	2.2%	5.4
CC1(C)Cc2c(c(-c3ccccc3)nc(N3CCCC3)c2C(N)=O)CO1	i	8.8%	9.0	-14.4	-19.8%	3.8
CN1CCN(C(=O)c2ccccc2NS(=O)(=O)c2ccc(F)cc2)CC1	i	-6.4%	-22.6	-62.6*	-22.7%	-12.7
O=C(Nc1ccc(O)c2c(=O)cc(-c3ccccc3Cl)oc12)c1ccc(Cl)c(Cl)c1	i	0.8%	-27.9	-83.4*	-21.9%	16.8
C[C@@]12C(=O)N(CCO)CC(=O)N1[C@H](/C=C/c1ccccc1)[C@@H]1C(=O)N(c3ccccc3)C(=O)[C@@H]12	i	-2.8%	-4.4	-59.4*	3.3%	-0.4
CN(C)C(=O)/C(C#N)=C\c1cc(Br)c(Sc2ccc(Cl)cc2)o1	i	-17.3%	-4.8	?	-46.2%	-94.4*
CC/C(=C\C(=O)c1ccncc1)Nc1ccc(Br)cc1	?	4.6%	2.4	59.4	0.0%	-67.3*
NC1=NC2=C(CCCC2)C2(CCCCC2)S1	i	-14.6%	-5.3	15.8	-51.3%	-65.1*
COc1cc2ccccc2cc1C(=O)NC1CCC(C)CC1 (stereo not given)	i	47.0%	9.9	-5.3	-13.1%	-51.1*
COc1ccc(CN([C@H](C)CO)S(=O)(=O)N(Cc2ccccc2)[C@H](CO)C(C)C)cc1	?	-9.8%	8.4	-7.7	-9.2%	0.0
O=C(Nc1ccc(F)cc1)N1CCc2ccccc2C1	i	48.6%	-4.3	13.6	?	-55.2*
COc1ccc(SC[C@H](C)CN2CC[C@H](C(C)(C)C)CCC2=O)cc1	?	?	5.9	17.1	-3.1%	-91.9*
CCOC(=O)c1cccc(NC(=O)c2cc3cc4ccc(C)cc4nc3s2)c1	i	-3.5%	3.1	.	.	.
Cc1ccc(-n2nc3ccc(NC(=O)c4oc5ccc(C)cc5c4C)cc3n2)cc1	.	.	5.8	.	.	.
CCCSc1nc2c(c(=O)[nH]c(=O)n2C)n1CC(O)COc1ccccc1 (stereo not given)	i	-19.6%	2.7	19.0	-19.4%	38.1
